Columns and labels:
[1] = target: T1, Aspartate--tRNA(Asp/Asn) ligase (Mycobacterium tuberculosis (strain ATCC 25618 / H37Rv)) (UniProt P9WFW3); assay: Assay for Asp RNA synthetase-1 from Mycobacterium tuberculosis; type: functional; design: scale not given: direction of the effect not stated beside the values; conditions: 30 µM; further: in the data most compounds retested in dose-response had high values
T1 sequence (whole entry): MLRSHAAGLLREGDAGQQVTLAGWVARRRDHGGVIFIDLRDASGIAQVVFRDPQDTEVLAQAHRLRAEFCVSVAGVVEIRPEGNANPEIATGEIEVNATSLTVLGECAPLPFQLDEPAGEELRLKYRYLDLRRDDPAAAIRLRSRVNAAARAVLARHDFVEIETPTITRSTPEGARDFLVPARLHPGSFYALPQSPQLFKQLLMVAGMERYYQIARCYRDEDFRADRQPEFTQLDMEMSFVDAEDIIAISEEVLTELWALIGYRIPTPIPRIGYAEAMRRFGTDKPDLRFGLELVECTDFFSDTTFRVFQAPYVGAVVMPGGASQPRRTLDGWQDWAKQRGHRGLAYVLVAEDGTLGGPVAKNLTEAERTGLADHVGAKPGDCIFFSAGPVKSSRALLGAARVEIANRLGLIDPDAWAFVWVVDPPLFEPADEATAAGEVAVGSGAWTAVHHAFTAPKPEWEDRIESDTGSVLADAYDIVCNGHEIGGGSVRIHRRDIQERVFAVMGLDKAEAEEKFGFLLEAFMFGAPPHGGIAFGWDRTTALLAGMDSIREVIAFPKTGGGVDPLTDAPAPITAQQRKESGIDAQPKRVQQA

[2] = target: Shiga toxin 2 (Escherichia coli O157:H7) (UniProt P09385+P09386); assay: E. coli 0.157:H7 Shiga Toxin SOP - stx2 screening assay; type: functional; design: scale not given: direction of the effect not stated beside the values; conditions: 30 µM

| Compound | Percent Effect [1] [%] | Percent Effect [2] [%] |
| --- | --- | --- |
| Cc1nn(C)c(N(C)C)c1CNCc1ccc(OCC(N)=O)cc1 | -6.72 | -11.7 |
| COc1ccccc1CC(=O)N1CCCC(n2nc(C)cc2C)C1 (centres undefined) | -1.4 | 10.9 |
| Cc1cccc2c1cnn2CCCNC(=O)C(C)C | 11.8 | -9.88 |
| CN(C(=O)CCNC(=O)NC1CCCCC1)c1ccccc1 | -1.38 | 4.9 |
| CS(=O)(=O)N1CCC2(CC1)CC(CC(=O)NC1CC1)c1ccccc12 (centres undefined) | 6.15 | 4.11 |
| CCNc1cc2c(nn1)CCN(C(=O)CC1CCCCC1)C2 | -7.97 | -4.17 |
| O=C(CSC1=NS(=O)(=O)c2cc(F)ccc2N1)c1ccc(Cl)cc1 | 5.12 | -0.176 |
| CCc1ccc(S(=O)(=O)Nc2c(C)cccc2C(=O)O)s1 | 0.112 | 25.9 |
| CCn1cnnc1CNC(=O)CCC(=O)c1ccc2c(c1)OCCO2 | 4.55 | 13.7 |
| Cc1[nH]c2ccccc2c1-c1ccnc(NCCN2CCOCC2)n1 | 7.28 | -44.9 |
| Cc1cccc(C(=O)NCc2ccc(S(N)(=O)=O)cc2)n1 | -0.577 | -16.4 |
| CSc1ccc(C(CN)N2CCc3sccc3C2)cc1 (centres undefined) | -1.53 | -31.4 |
| OCCn1cc(CN2CCN(CCOc3ccccc3F)CC2)cn1 | -0.699 | 24.4 |
| COc1ncccc1CNC(=O)c1cccnc1O | -1.39 | -17.1 |
| COc1cc(C)nc(N2CCN(C(=O)CCc3cscn3)CC2)n1 | -2.13 | -10.1 |
| CC(C)OCCOCc1cccc(NC(=O)NCCn2ccnc2)c1 | 2.56 | -31.1 |
| CCCNC(=O)c1cnc(N(C)C)nc1COC | -0.929 | -6.54 |
| c1nc(COCC2CC2)c2n1CCCN(CC1CC1)C2 | -0.611 | -11.2 |
| Cc1cnc(N2CCC3(CCN(CC4CC4)C3=O)CC2)nc1 | -3.05 | -8.57 |
| CCC(=O)N1CCC(c2nnc(Cn3cncn3)n2C2CC2)CC1 | -3.04 | -2.15 |
| Cc1c(C)n(Cc2ccccn2)c2nc3c(c(N)c12)CCCC3 | -2.53 | -3.33 |
| Cc1cc(-c2cnn(CCNC(=O)C3CCCO3)c2C2CC2)on1 (centres undefined) | -4.09 | 7.9 |
| CC(C)CC(=O)N1CCN(C(=O)N(C)C)CC2(CC(=O)N(C)C2)C1 (centres undefined) | 1.73 | 1.92 |
| Cn1ccnc1CN1CCN(CC(=O)NCC(F)(F)F)CC1 | 1.97 | 18.6 |

| Compound | Percent Effect [1] [%] | Percent Effect [2] [%] |
| --- | --- | --- |
| CC(=O)N1C[C@H](NC(=O)c2cscn2)[C@@H]2OCCC[C@@H]21 | -2.64 | 6.1 |
| c1cncc(C2COC3(CCN(CC4CC4)CC3)C2)c1 (centres undefined) | -0.915 | -13.1 |
| COCc1cccc(NC(C)C(=O)N(C)Cc2cccc(F)c2)c1 (centres undefined) | -0.296 | -8.46 |
| O=C(NCc1cc(O)ncn1)C1CCOc2ccccc2C1 (centres undefined) | -6.23 | 16 |
| O=C(CCc1ccc(Cl)s1)N1CCCC(n2cncn2)C1 (centres undefined) | 2.08 | 5.05 |
| c1cnc(NCc2noc3c2CN(C2CCOCC2)CC3)nc1 | 2.79 | -7.78 |
| Cc1nc(C)n(C2CCCN(C(=O)c3csnn3)C2)n1 (centres undefined) | 9.97 | 18.7 |
| CC(C)CN1CCC(NC(=O)c2ccc(F)cc2I)CC1 | -2.95 | -20.7 |
| CCCc1n[nH]c(C2CN(C(=O)C3=COCCC3)CCO2)n1 (centres undefined) | -5.39 | 19 |
| Cc1cc(C)n(C2CN(CC(=O)NCC(C)(C)N3CCOCC3)C2)n1 | -2.72 | -13.3 |
| FC(F)(F)Cn1ccnc1CN1CCOC(Cn2cccn2)C1 (centres undefined) | 1.38 | 8.38 |
| CCc1nc(C2CCCN2C(=O)c2cc(C3CC3)[nH]n2)no1 (centres undefined) | -7.78 | 8.24 |
| CCN1C(=O)CCC12CCCN(Cc1nccs1)CC2 (centres undefined) | 2.52 | 1.68 |
| O=C(NCc1nn(-c2ccccc2)c2c1CCC2)NC1CC1 | 1.63 | 9.96 |
| Cc1ccc(CN2CC[C@H]3OCC[C@@H](C(=O)NC4CC4)[C@@H]3C2)o1 | 4.6 | -6.37 |
| CC(C)c1ccc(CN2CCC3(CCCN(c4nncs4)C3)C2)cc1 (centres undefined) | 1 | 5.96 |
| O=S1(=O)N=C(SCc2ccc(Cl)cc2)Nc2ccc(F)cc21 | -0.189 | -5.93 |
| CCOC1COC2(CCN(Cc3cccc(F)c3)CC2)C1 (centres undefined) | -3.19 | -3.58 |
| Cc1cc(-c2cnc(N3CCNC(=O)C3)nc2-c2ccc(C)o2)on1 | -1.93 | -18.2 |
| CCOc1cc(C(=O)N2CCCC(n3cncn3)C2)ccc1C (centres undefined) | 1.17 | 17.5 |
| CN1CCN(C[C@@H]2OC[C@H]3CN(Cc4cccc(F)c4)CC[C@H]32)CC1 | -1.14 | 11.3 |
| COc1ccc(CN2C[C@H]3CN(c4ccsc4)C(=O)[C@H]3C2)cc1 | 4.05 | -26.4 |
| CNc1nc2c(c(C(=O)N3CCCC3)n1)CN(Cc1nccn1C)CC2 | 1.96 | -4.2 |

Reference: ChEMBL document CHEMBL3988442, “University of Dundee, Small-Polar-MMV Screening Library” (2021)
